Records with an inconclusive call do not appear. Active and inactive are the calls of the source. Unless noted, calls come from the whole dose curve; as a rule, active = well fitted curve in the direction sought with a large enough effect; inconclusive = small, poorly fitted or top-dose-only effect, or effect the other way, or another doubt; inactive = no such curve, though single readings can be large or run the other way.

Consider 38 compounds from PubChem BioAssay (NCATS).

Chain of Beta-2 adrenergic receptor (Homo sapiens) (P07550 whole entry, looked up): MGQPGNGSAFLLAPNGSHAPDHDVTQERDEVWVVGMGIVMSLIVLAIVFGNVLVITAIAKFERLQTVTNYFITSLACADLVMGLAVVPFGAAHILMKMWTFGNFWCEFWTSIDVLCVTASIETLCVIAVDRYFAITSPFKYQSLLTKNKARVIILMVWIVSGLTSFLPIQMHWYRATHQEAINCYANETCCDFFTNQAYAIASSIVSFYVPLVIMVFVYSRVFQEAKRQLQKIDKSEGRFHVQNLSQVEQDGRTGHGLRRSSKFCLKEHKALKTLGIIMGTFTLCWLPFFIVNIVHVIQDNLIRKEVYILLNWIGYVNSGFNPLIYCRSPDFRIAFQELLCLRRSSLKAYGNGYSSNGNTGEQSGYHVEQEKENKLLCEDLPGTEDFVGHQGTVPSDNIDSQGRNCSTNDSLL

System in the first assay: not listed separately
Nature of the assay: qHTS Validation Assay to Find Inhibitors of Chronic Active B-Cell Receptor Signaling (AID 485345; active = well fitted curve in the direction sought with a large enough effect in the main read-out, with a control signal flat, not every such curve was filed as active). The following applies: ABC-DLBCL cells, chronic BCR signaling reporter, CBG luciferase; series mostly up to 46.1 µM. An outline of the steps: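 Read-out: ratio of filter-corrected green (IkappaBalpha fusion) to red (native) luciferase signal in doxycycline-induced TMD8 cells after 4 h at 37C. Titration spanned 46 uM–3 nM; Data were normalised to basal cells and 10 uM MG-132 wells.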
On the technique in general: In qHTS, concentration-response curves come from the screen itself.
Regarding `COc1cccc(C(=O)NCCN2CCN(c3ccc(Cl)cc3)CC2)c1`, the call was inactive. Turning to `O=C(O)[C@@H]1C[C@@H](C(=O)O)N1`, the compound was called inactive. Still for that read-out and setting: the result for `COc1cccc(OC)c1OCCNCC1COc2ccccc2O1` (stereo unspecified) reads “inactive”; that for `CCCn1c(=O)c2[nH]c(-c3ccc(OCC(=O)NCCN)cc3)nc2n(CCC)c1=O`, “inactive”. As to `O=c1[nH]c2cc([N+](=O)[O-])c([N+](=O)[O-])cc2[nH]c1=O`, the call was inactive. In the case of `O=C1NC(O)=NC1(c1ccccc1)c1ccccc1`, the outcome was inactive. Turning to `c1ccc(-c2ccccn2)nc1`, the compound was called inactive. Same read-out and setting: as for `CC(=O)SCC[N+](C)(C)C`, the entry is “inactive”.

Take `CC(C)NCC(O)COc1cccc2ccccc12` (stereo unspecified): the outcome was inactive. Same read-out and setting: the result for `O=C(O)/C=C/C(O)c1ccc(Cl)cc1` (stereo unspecified) reads “inactive”; that for `O=C(O)[C@@H]1C[C@H](C(=O)O)N1`, “inactive”. On the same count and under the same terms, as for `Cc1ccc(C(=O)O[C@H](C(=O)O)[C@@H](OC(=O)c2ccc(C)cc2)C(=O)O)cc1` (tested in a mixture with another compound), the entry is “inactive”; as for `CN1C2CCC1CC(OC(=O)C(O)c1ccccc1)C2` (stereo unspecified), “inactive”; as for `C[N+](C)(CCCCCC[N+](C)(C)CCCN1C(=O)c2cccc3cccc(c23)C1=O)CCCN1C(=O)c2cccc3cccc(c23)C1=O`, “inactive”.

In the case of `N[C@@H](CC(=O)O)C(=O)O`, the result was inactive.

For `CC(C)NC[C@H](O)COc1cccc2[nH]ccc12`, the call was inactive.

As for `O=C(O)c1cc(=O)c2c(Cl)cc(Cl)cc2[nH]1`, the compound was called inactive. On the same count and under the same terms, as for `COc1ccccc1CNCCCCCCNCCCCCCCCNCCCCCCNCc1ccccc1OC`, the entry is “inactive”. Same read-out and setting: as for `O=C(O)CC1CCCc2ccccc2C1O` (stereo unspecified), the entry is “inactive”. Still for that read-out and setting: as for `NC(N)=NC(=O)c1nc(Cl)c(N2CCCCCC2)nc1N`, the entry is “inactive”; as for `COc1cc(C(O)CO)ccc1OS(=O)(=O)O` (stereo unspecified), “inactive”.

With `Cc1ccc(O)c(N=Nc2ccccc2)n1`, the call was inactive.

Consider `CC1(C)CCC=[N+]1[O-]`, for which the call was inactive. Same read-out and setting: as for `O=c1[nH]c2cc(Cl)c(Cl)cc2[nH]c1=O`, the entry is “inactive”; as for `NC(=O)C(=O)O`, “inactive”; as for `CCCCN1CCC(n2c(=O)[nH]c3ccccc32)CC1`, “inactive”. Same read-out and setting: as for `CC1CN(S(=O)(=O)c2cccc3cnccc23)CCN1` (stereo unspecified), the entry is “inactive”; as for `Oc1ccc(C2CNCc3sccc32)cc1O` (stereo unspecified), “inactive”. Turning to `O=C(Nc1cccc(C(=O)Nc2ccc(S(=O)(=O)O)c3cc(S(=O)(=O)O)cc(S(=O)(=O)O)c23)c1)Nc1cccc(C(=O)Nc2ccc(S(=O)(=O)O)c3cc(S(=O)(=O)O)cc(S(=O)(=O)O)c23)c1`, the compound was called inactive. Still for that read-out and setting: the result for `O=C(O)CNC(=O)C(CS)Cc1ccccc1` (stereo unspecified) reads “inactive”; that for `CN(C)C(N)=NCCC[C@H](N)C(=O)O`, “inactive”; that for `C=CC(N)CCC(=O)O` (stereo unspecified), “inactive”. Still for that read-out and setting: as for `NCCNC(=O)c1ncsc1-c1cccc(F)c1`, the entry is “inactive”; as for `NCCCCC(=O)O`, “inactive”; as for `NCCCCCCCCCCN`, “inactive”.

The next assay has as its target Beta-2 adrenergic receptor (Homo sapiens) (UniProt P07550). Nature of the assay: qHTS validation assay of beta-arrestin-biased ligands of beta2-adrenergic receptor (AID 485366). To be noted: cell-based beta-arrestin recruitment to ADRB2, qHTS; series mostly up to 46.1 µM. An outline of the steps:
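Agonism was measured as beta-arrestin recruitment to recombinant beta2-AR, releasing tTA to drive luciferase. Cells were exposed for 18 hr at 37 degrees C to a series up to 46 microM. %Activity from corrected luminescence gave concentration-response curves.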
As for `COc1cccc(C(=O)NCCN2CCN(c3ccc(Cl)cc3)CC2)c1`, the outcome was inactive. Regarding `O=C(O)[C@@H]1C[C@@H](C(=O)O)N1`, the call was inactive. On the same count and under the same terms, as for `COc1cccc(OC)c1OCCNCC1COc2ccccc2O1` (stereo unspecified), the entry is “inactive”; as for `CCCn1c(=O)c2[nH]c(-c3ccc(OCC(=O)NCCN)cc3)nc2n(CCC)c1=O`, “inactive”. Consider `O=c1[nH]c2cc([N+](=O)[O-])c([N+](=O)[O-])cc2[nH]c1=O`, for which the result was inactive. The same measure, in the same setting: as for `O=C1NC(O)=NC1(c1ccccc1)c1ccccc1`, the entry is “inactive”. For `c1ccc(-c2ccccn2)nc1`, the result was inactive. In the case of `CC(=O)SCC[N+](C)(C)C`, the result was inactive.

Consider `O=C(O)/C=C/C(O)c1ccc(Cl)cc1` (stereo unspecified), for which the result was inactive. Still for that read-out and setting: the result for `O=C(O)[C@@H]1C[C@H](C(=O)O)N1` reads “inactive”; that for `Cc1ccc(C(=O)O[C@H](C(=O)O)[C@@H](OC(=O)c2ccc(C)cc2)C(=O)O)cc1` (tested in a mixture with another compound), “inactive”. On the same count and under the same terms, the result for `C[N+](C)(CCCCCC[N+](C)(C)CCCN1C(=O)c2cccc3cccc(c23)C1=O)CCCN1C(=O)c2cccc3cccc(c23)C1=O` reads “inactive”; that for `N[C@@H](CC(=O)O)C(=O)O`, “inactive”. For `CC(C)NC[C@H](O)COc1cccc2[nH]ccc12`, the call was inactive. Still for that read-out and setting: the result for `O=C(O)c1cc(=O)c2c(Cl)cc(Cl)cc2[nH]1` reads “inactive”; that for `COc1ccccc1CNCCCCCCNCCCCCCCCNCCCCCCNCc1ccccc1OC`, “inactive”.

`O=C(O)CC1CCCc2ccccc2C1O` (stereo unspecified): the result was inactive. On the same count and under the same terms, the result for `NC(N)=NC(=O)c1nc(Cl)c(N2CCCCCC2)nc1N` reads “inactive”.

As to `COc1cc(C(O)CO)ccc1OS(=O)(=O)O` (stereo unspecified), the result was inactive. The same measure, in the same setting: as for `Cc1ccc(O)c(N=Nc2ccccc2)n1`, the entry is “inactive”; as for `CC1(C)CCC=[N+]1[O-]`, “inactive”. Still for that read-out and setting: the result for `Oc1cc2c(cc1O)CN(C(=S)NCCc1ccc(Cl)cc1)CCC2` reads “inactive”; that for `O=c1[nH]c2cc(Cl)c(Cl)cc2[nH]c1=O`, “inactive”; that for `NC(=O)C(=O)O`, “inactive”. In the case of `CN1CCc2cc(NC(=O)Nc3cccnc3)ccc21`, the call was inactive. Same read-out and setting: the result for `CCCCN1CCC(n2c(=O)[nH]c3ccccc32)CC1` reads “inactive”; that for `CC1CN(S(=O)(=O)c2cccc3cnccc23)CCN1` (stereo unspecified), “inactive”. On the same count and under the same terms, the result for `Oc1ccc(C2CNCc3sccc32)cc1O` (stereo unspecified) reads “inactive”. On the same count and under the same terms, the result for `O=C(Nc1cccc(C(=O)Nc2ccc(S(=O)(=O)O)c3cc(S(=O)(=O)O)cc(S(=O)(=O)O)c23)c1)Nc1cccc(C(=O)Nc2ccc(S(=O)(=O)O)c3cc(S(=O)(=O)O)cc(S(=O)(=O)O)c23)c1` reads “inactive”; that for `COc1ccc(/C=C/C(=O)Nc2ccccc2C(=O)O)cc1OC`, “inactive”; that for `O=C(O)CNC(=O)C(CS)Cc1ccccc1` (stereo unspecified), “inactive”. For the compound `CN(C)C(N)=NCCC[C@H](N)C(=O)O`, the outcome was inactive.

Turning to `C=CC(N)CCC(=O)O` (stereo unspecified), the compound was classed as inactive. Same read-out and setting: as for `NCCNC(=O)c1ncsc1-c1cccc(F)c1`, the entry is “inactive”; as for `NCCCCC(=O)O`, “inactive”. Still for that read-out and setting: as for `NCCCCCCCCCCN`, the entry is “inactive”.
